Sequences and labels used below:
B1: 17587070_17598549_148_CDS_ENSMUSG00000015733_ENSMUST00000015877|mouse|control|control (ssRNA)
RNA: GGGAGUUCUACAGUCCGACGAUCGUGAAUGAUGAAUUUUGCUGCUAUACGAACCUUCUCCUCAUCGGACAACUGCUCCUCCAGAUCCGCCAUCUUCCUUCUGGCGACAGACCGUGGCGCUGGUGGCAGCAGCGGCCACCUGACCAACAGAGGAUUGAGCAUCA
B2: 33058320_33060047_1444_CDS_ENSG00000170266_ENST00000307363|human|control|control (ssRNA)
RNA: GGGAGUUCUACAGUCCGACGAUCUCCCUGGGGGAUCCCAUCCACAGCAACAUAUGCUCGAUCGUGGACUCCAUUGAGGGGUGAAGAGAGAGGUGCUGGGUUGCUGCAAUCUUGAGGAAGUGUUGUCCGGUACAGCACAAACCCCAACAGAGGAUUGAGCAUCA
B3: chr5:145543945:145543946:-_ENSG00000133706_ENST00000545646|hu_hu|hu_hu_hu_mus_True|18_98 (ssRNA)
RNA: GGGAGUUCUACAGUCCGACGAUCCUGAACGGCCAGUGGCGGGAAAUAAUCAAGCCAGUGCUCUGCUUCAGAAAACUUCACUAUGUCGUCAUCAGAGAGCCCAAGGGAUUUCAUAAUGCCCCACUGGUACUUAGAAGAUCCUGCCAACAGAGGAUUGAGCAUCA
B4: 74491169_74493004_2024_3pUTR_ENSMUSG00000020745_ENSMUST00000021091|mouse|control|control (ssRNA)
RNA: GGGAGUUCUACAGUCCGACGAUCAUCAACGGCACUCCCACACCUUUACUGUUUGAUCUACACUGCCAGUAACCACAUAGGGUGCCGUCUUAUGGAAAUCCAAGGAGGUAACAAAGUGUUCAUGCGCAUUGAGGGUCUUCAUGCCAACAGAGGAUUGAGCAUCA
B5: chr10:36858571:36858572:-_ENSMUSG00000069662_ENSMUST00000092584|mus_mus|FALSE|FALSE (ssRNA)
RNA: GGGAGUUCUACAGUCCGACGAUCAUAAAAAAUUUUUAGUCGAAGAGAUCAAAAAAGCAGCAGCGCAGGAAGGAGGGAAAAAGGUGGAAAAGUCGAGCACAAAAAAGGAGCCCAAGUGUAGUUUUUUUAAAAAAAGAAGUAAUACAACAGAGGAUUGAGCAUCA
B6: chr10:36858571:36858572:-_ENSMUSG00000069662_ENSMUST00000092584|mus_hu|FALSE|FALSE (ssRNA)
RNA: GGGAGUUCUACAGUCCGACGAUCAUAAAAAAAUUUUAGUCGAAGAGAUCAAAAAGCAGCAGCACAGGAGGGAGGGAAAAAGGGUGGAAAAGUCGAGCACAAAAAAAGGAGCCCAAGUGUAGUUCGAAAAAAAAAGAAGUAAUACAACAGAGGAUUGAGCAUCA
B7: 72182037_72182157_980_3pUTR_ENSG00000148730_ENST00000373218|human|control|control (ssRNA)
RNA: GGGAGUUCUACAGUCCGACGAUCCCAGAGGAAAGAAAGGAAGUGGACCUCAAAACAGUGUCACAGGGUAACGCUACCAGAGUUGCACAAGCUGUGCUCUGUCCCGAGGGACGAAUACCUCAAGGUAAAAGGGAAAGCAGCUCUCAACAGAGGAUUGAGCAUCA
B8: chr5:134790399:134790400:-_ENSMUSG00000060261_ENSMUST00000173341|mus_hu|FALSE|FALSE (ssRNA)
RNA: GGGAGUUCUACAGUCCGACGAUCGGGAGGCGAGAGGGGGCGAGGGGCCCGUGCGUGUCGGUCGCGCUCCUGUCACCGCCGCAUGGCCGCCCCGCAGGCAGGGCCUCGCUCAGCGCCUUGAUCCGAUCACUGGGGGACAGAGGCCAACAGAGGAUUGAGCAUCA
B9: chr22:19452774:19452775:-_ENSG00000070010_ENST00000399523|hu_hu|hu_hu_hu_mus_False|28_58 (ssRNA)
RNA: GGGAGUUCUACAGUCCGACGAUCCUUCUCAUUGUAGUUGAUAGCAAUCACAUCUCCAGUCGUCAGACAGGCGAAGUUCCUAAGUGCAUUUUCUAAUACCGCUUUAGGGUUGGUGAUAUCCAGGAAGUCUGGGCUCUGAGGCUGCAACAGAGGAUUGAGCAUCA
B10: chr3:119456006:119456007:-_ENSMUSG00000028134_ENSMUST00000029780|mus_hu|FALSE|FALSE (ssRNA)
RNA: GGGAGUUCUACAGUCCGACGAUCAAUAUGAAGUACACGAGAAGGAGCACCAUCCAUUUUAUCUUCUCCUUUAAAUUUUUUACUAUCAUUACCAUUGGCUGUAACUACCAUGCUGCUCAUAUUAGAGUUCGGACUACUGAGAACCAACAGAGGAUUGAGCAUCA
B11: chr14:59855892:59855893:+_ENSMUSG00000035469_ENSMUST00000043227|mus_mus|motif|central (ssRNA)
RNA: GGGAGUUCUACAGUCCGACGAUCGCUUCCAUUAUUAUAUCAGAAGAAAACAUUAAUUUCAAUAAUAGUUUCUUGCUUUCGGUGAUUAUAACCAAAACCAAGUAGAAAAAUAAAAAGAUUGCAUUUAAAAAAAAUUUGCAAACCCAACAGAGGAUUGAGCAUCA
B12: chr2:42509997:42509998:+_ENSG00000143924_ENST00000318522|hu_hu|FALSE|FALSE (ssRNA)
RNA: GGGAGUUCUACAGUCCGACGAUCUCGCUGAGUUCUCUCCUCAUAAUUAAAUAGUACUACUACUGAUGCAAUGAAAUAAACUAUUUUCCCGGUCGGAAGAAGGUAAACAUUAGCUCUACAGUCCUUUCCUCGAUAACCAUAUGCCAACAGAGGAUUGAGCAUCA
B13: chr14:59855892:59855893:+_ENSMUSG00000035469_ENSMUST00000043227|mus_hu|motif|central (ssRNA)
RNA: GGGAGUUCUACAGUCCGACGAUCUUCCAUUAUUACAUUAGAUGAAAAAAUCAAUUCAAAUAAGAGUUGUCAUAUCCUGCGGUGAUUAACAAAAAAACAAGUAGAAAAAUAAGAGAGUGUAUUUAAAAAAAAUAAUCAAAUGCUCAACAGAGGAUUGAGCAUCA
B14: 55555555_55559808_3342_CDS_ENSG00000115355_ENST00000336838|human|control|control (ssRNA)
RNA: GGGAGUUCUACAGUCCGACGAUCCAAAAGUUUAUACCUGUCAUCAGUACUUUGUUCAUCAUGUAAGAGUCGCUCCUUAUUUAACCCUAUCUUCUCAAGCUCAUGAGUUAAUUUUUCGAGAUCAUUGUUCAUCUGUUGGGUCUUCAACAGAGGAUUGAGCAUCA

The text below walks through data of article PMC12136788.

The full ranking holds about 24,000 sequences; the median of “enrichment r” is about 0.99, and the highest 2% start at about 3.7. What follows is part of a selection rich in the highest values, with near analogues and random picks from the rest.

This assay addresses T1, UNK ZnF1-3 (human, UniProt Q9C0B0 31-174).
T1 sequence: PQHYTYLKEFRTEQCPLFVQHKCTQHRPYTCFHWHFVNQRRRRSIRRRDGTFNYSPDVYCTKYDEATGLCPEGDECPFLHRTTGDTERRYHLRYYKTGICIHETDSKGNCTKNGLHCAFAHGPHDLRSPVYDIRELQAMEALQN
Nature of the assay: nsRBNS (natural sequence RNA bind-n-seq); RBNS binding buffer (assumed for nsRBNS): 25 mM Tris pH 7.5, 150 mM KCl, 3 mM MgCl2, 0.01% Triton X-100, 500 ug/ml BSA, 20 U/ml SUPERase-In, 4 C; UNK is unkempt and MSI1 is Musashi-1; names of the RNAs are library labels; protein concentration not given here; high values mean tight binding.
For the molecule B1, the binding signal is 0.822 enrichment R.

For the molecule B2, the binding signal was 0.932 enrichment R.

In turn, B3 registered a binding signal of 0.932 enrichment R.

The molecule B4 showed a binding signal of 0.744 enrichment R.

B5 showed a binding signal of 11.7 enrichment R.

Consider B6, for which the binding signal was 4.29 enrichment R.

Regarding B7, the binding signal came out at 0.893 enrichment R.

B8 returned a binding signal of 0.997 enrichment R.

B9 came in with a binding signal of 0.837 enrichment R.

Consider B10, for which the binding signal was 4.17 enrichment R.

B11: the binding signal was 4 enrichment R.

In turn, B12 had a binding signal of 0.867 enrichment R.

In turn, B13 displayed a binding signal of 6.68 enrichment R.

Take B14: the binding signal was found to be 0.637 enrichment R.
